# High-throughput results (PubChem BioAssay)
# Rows were chosen to be rich in hits. Some 8.1% of all compounds tested hit in one or more screens of this group.
# SW480 rerep – A quantitative high throughput screen for small molecules that induce DNA re-replication in SW480 colon adenocarcinoma cells. SW480 DNA re-replication, Hoechst DNA content imaging, 48 h. 340,000 compounds, 1.8% hits. Potency, µM (highest dose often 46.1 µM), inactives show top-dose re-replication activation, actives largely listed as activators. AID 624297, 2012; also: % of control where 0% means no effect; nearly all actives have a fitted effect of over 55% in size
#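 Quantitative HTS format with DMSO vehicle controls; 48 hr drug incubation at 37 C, then 40 min Hoechst staining and scanning imager measurement at 405 nm excitation.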
# KB-3-1 cytotox – qHTS assay for MDR1-selective chemotherapeutics: Primary screen using the parental adenocarcinoma cell KB-3-1. Potency, µM (titrated, usually from 46.1 µM), hits mostly cytotoxic. 400,000 compounds, 1.4% hits. KB-3-1 viability, CellTiter-Glo ATP luminescence, 72 h; also: % is scaled to controls: 0 for no effect and ±100 for the full control effect; nearly all actives have a fitted effect of over 60% in size
#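 Multi-concentration cytotoxicity screen in KB-3-1 cells grown in DMEM lacking phenol red with 10% FBS. After 72 h at 37 °C with compound, ATP-dependent luminescence was recorded.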
# MCF10A rerep – A quantitative high throughput screen for small molecules that induce DNA re-replication in MCF 10a normal breast cells | MCF 10A DNA re-replication, Hoechst nuclear intensity, 48 h | Potency, µM (titrated, usually from 46.1 µM), without a hit: at the top dose activity, positive = re-replication, most hits filed as activators | AID 624296, 2012 | 350,000 compounds, 2.9% hits; also: % of control where 0% means no effect; nearly all actives have a fitted effect of over 50% in size
# KB-V1 cytotox – qHTS assay for MDR1-selective chemotherapeutics: Primary screen using the drug-selected MDR subline cells KB-V1; KB-V1 MDR cells viability, CellTiter-Glo, 72 h; Potency, µM (top dose mostly 46.1 µM), usual class: cytotoxic; 400,000 compounds, 3.4% hits; also: % is scaled to controls: 0 for no effect and ±100 for the full control effect; nearly all actives have a fitted effect of over 60% in size
#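 In this primary screen, KB-V1 cells overexpressing P-gp are incubated with library compounds (lowest to highest concentration) for 72 h at 37 degrees C before a luminescent ATP viability read.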
# ELG1 repair inh – qHTS screen for small molecules that inhibit ELG1-dependent DNA repair in human embryonic kidney (HEK293T) cells expressing luciferase-tagged ELG1 | HEK293T ELG1-luciferase reporter, luminescence, 16 h; DNA damage induced by 5-fluorouridine | Potency, µM (titrated, usually from 46.1 µM), without a hit: at the top dose activity change, negative = inhibition, most hits filed as inhibitors | 330,000 compounds, 2.3% hits; also: % is scaled to controls: 0 for no effect and ±100 for the full control effect; nearly all actives have a fitted effect of over 55% in size
#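 Luminescence from the luciferase reporter, measured 30 min after ONE-Glo reagent at room temperature, was the read-out. Beforehand, 2,000 cells per well were exposed for 16 hr at 37 °C to 5-fluorouridine together with compound or vehicle.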
# An asterisk follows results filed as active; i = inactive; ? = inconclusive; . = no result shown; [ ] = another dose, or the depositor's remark. Calls follow the shape of the dose curve; as a rule, active = well fitted curve in the direction sought with a large enough effect; inconclusive = small, poorly fitted or top-dose-only effect, or another doubt; inactive = no such curve, though single readings can be large; an effect the other way counts as inactive or inconclusive. Potency is read from the fitted curve at half-maximal effect.
SMILES,SW480 rerep,KB-3-1 cytotox,MCF10A rerep,KB-V1 cytotox,ELG1 repair inh
O=C(Nc1ccccc1C(=O)N/N=C/c1ccc(F)cc1)c1ccccc1Br,-10%,i,4%,26µM*,-12%
COc1ccc(NC(=O)C2(C)CCN2Cc2ccc(OC)c3ccccc23)cc1OC (stereo not given),.,i,.,i,.
COc1cc(/C=N\NC(=O)c2ccccc2F)ccc1Oc1ccc([N+](=O)[O-])cn1,?,?,23µM*,7.3µM*,-26%
COc1ccc(OC)c(Nc2cc(-c3ccccc3)nc(N)n2)c1,2.6µM*,1µM*,0.65µM*,1.3µM*,-3%
Nc1ccccc1C(=O)NC(=O)Nc1ccc(Oc2ncc(Br)cn2)c(Cl)c1,0.52µM*,0.21µM*,?,0.13µM*,.
Cc1c(C(=O)NCc2cccc(Cl)c2)sc(=O)n1Cc1ccc(C(=O)N(C)C)cc1,.,?,.,21µM*,.
C=CCN(C/C(=N\O)c1sc(C(=O)OCC)nc1C)c1cccc(Br)c1,-14%,i,27%,i,.
COc1ccc(C(=O)C2CCCN(C(=O)c3noc4c3CCCC4)C2)cc1F (stereo not given),1%[1.84 µM],i,-26%,i,?
Cc1ccc(NC(=O)Cc2ccc(Cl)c(Cl)c2)cc1S(=O)(=O)N(C)C,?,23µM*,?,2.6µM*,15µM*
COCCn1c(C)cc(O)c(C(c2ccc(F)cc2)N2CCN(c3ccccc3)CC2)c1=O (stereo not given),.,i,.,i,.
NNC(=O)Cn1c(-c2nonc2N)nc2ccccc21,-1%,i,2%,i,10%
CCCCSc1cnn(-c2ccccc2)c(=O)c1SCCCC,?,18µM*,?,18µM*,?
Cc1ccc(Cl)cc1NC(=O)C[n+]1ccc(Cc2ccc([N+](=O)[O-])cc2)cc1,3%,10µM*,?,?,?
Cc1oc(-c2ccc(Cl)cc2)nc1CN1CCCC(C(=O)N2CCOCC2)C1 (stereo not given),-2%,i,5%,i,4%
O=c1nc(Nc2cccc(Cl)c2)oc2cc(Cl)oc(=O)c12,18%,i,16µM*,?,?
CN1CCN(Nc2nn3c(=O)c4ccccc4nc3s2)CC1,.,i,.,?,.
CCNC(=O)C1CCCN1S(=O)(=O)c1ccc2ccccc2c1 (stereo not given),-9%,?,-28%,i,5%
COC(=O)C1=CN(c2ccc(F)cc2)C=C(C(=O)OC)C1c1ccc([N+](=O)[O-])cc1,1%,i,10%,i,-13%
O=C(C1CCN(S(=O)(=O)N2CCC3(CC2)OCCO3)CC1)N1CCc2ccccc2C1,-7%,i,-4%,9.2µM*,?
CCNC(=S)N/N=C/c1cc(C)n(-c2ccc(Cl)cc2)c1C,2%,?,?,12µM*,?
O=C(N/N=C/c1ccncc1)c1cccc(NC(=O)c2ccc(Cl)cc2)c1,-4%,i,-3%,i,10%
O=c1c2cc(Br)ccc2[nH]c(=S)n1Cc1ccccc1,4%,i,18%,i,?
NC(C(=O)O)C(O)c1ccc(O)c(O)c1 (stereo not given),-6%,.,8%,.,.
Cc1ccc(C2=NN3C(C2)c2ccccc2OC32C(=O)Nc3ccccc32)cc1 (stereo not given),6%,i,?,i,?
O=C(CCC(=O)OCC(=O)c1ccc([N+](=O)[O-])cc1)NC1CCCCC1,?,i,-68%,i,-1%
SMILES,SW480 rerep,KB-3-1 cytotox,MCF10A rerep,KB-V1 cytotox,ELG1 repair inh
N#CC(C#N)=C1C=CC=CN1/C(=C\c1ccco1)C(=O)c1ccc(Br)cc1,4.6µM*,?,3.3µM*,i,?
O=C(NCC(c1cccs1)N1CCOCC1)c1cc(-c2ccc(F)cc2)nc2ccccc12 (stereo not given),12%,i,8%,21µM*,?
O=C(NCC(c1cccs1)S(=O)(=O)c1cccs1)c1ccc(Cl)cc1 (stereo not given),.,i,.,i,.
CN1C2CCC1/C(=C\c1ccccc1)C(=O)/C2=C\c1ccccc1,?,7.3µM*,?,i,?
CCCCC[C@H](O)/C=C/C1C(=O)C=C[C@H]1C/C=C\CCCC(=O)OC (stereo not given in full),23%[9.22 µM],i,18µM*,i,.
CCCCn1c(=O)n(-c2ccc(Br)cc2F)c(=O)c2c3c(sc21)CN(C(C)=O)CC3,.,i,.,i,.
CSc1nsc(/C=C/Nc2ccc(C)c(C)c2)c1C#N,18µM*,i,1.2µM*,i,0%
Cc1ccc(S(=O)(=O)NNC(=O)c2ccc(O)cc2)cc1,-8%,i,2%,i,-15%
O=C(C[n+]1ccc2ccccc2c1)c1ccc(O)c(O)c1,.,i,.,i,.
COc1ccc(/C=C2\C=Cc3ccccc32)cc1OC,.,i,.,i,.
COc1ccc(OC)c(N(CC(=O)N2CCN(c3cc(Cl)ccc3C)CC2)S(C)(=O)=O)c1,-2%,i,9%,23µM*,-25%
CNc1ccccc(C(=O)/C=C/c2ccccc2OC)c1=O,?,?,?,15µM*,23µM*
N#Cc1cnc(NCc2ccc(Cl)cc2Cl)nc1,-12%,i,?,i,24%
CCCSc1ccc(-c2nn(-c3ccccc3)cc2/C=C(/C#N)C(=O)N2CCOCC2)cc1,-81%,?,-56%,23µM*,?
CC(C(=O)NC(=O)NC1CCCCC1)N1CCN(C(c2ccccc2)c2ccccc2)CC1 (stereo not given),0%,?,2%,9.2µM*,?
COc1cc(/C=C/C(=O)c2ccc(O)cc2)ccc1OCC#N,.,6.5µM*,?,18µM*,?
CCOCCCNC(=O)c1cc2c(=O)n(CC)c3ccccc3c2s1,?,?,23µM*,i,-16%
CCCCCc1c(-c2cccc(F)c2)ncn1CCc1ccccc1OC,.,?,.,8.2µM*,.
CCNC(=S)/N=C(\N)Nc1nc(C)c2cc(C)ccc2n1,6%,?,6%,9.2µM*,?
COC(=O)c1ccccc1NN=Nc1ccccc1[N+](=O)[O-],.,i,.,i,.
